High-throughput results from PubChem.
HSV replic up: increases HSV replication in cells | maximum fold increase | HSV replication augmentation in cells, fold increase | 220,000 compounds, 0.005% hits; in the data active means maximum fold increase above about 1.5; inconclusive means no clear call, values can overlap the other calls; tested in PC3 cells
Efa HMGR inh: E. faecalis class II HMG-CoA reductase inhibition; purified E. faecalis HMGR, NADPH absorbance 340 nm kinetic; inhibition, % at 10 µM; 190,000 compounds, 0.41% hits; AID 1066;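 active means inhibition above a set limit, the median over all tested compounds plus 3 SD, cut at about 9.5% in these data; inconclusive means no clear call, values can overlap the other calls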;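 further: enzyme runs in reverse so mevalonate oxidation gives rising NADPH absorbance; 0% = complete reaction with DMSO and 100% = background rate lacking mevalonate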
Ins promoter up: MIN6 insulin promoter up-regulation; MIN6 insulin promoter-GFP reporter, high-content imaging; hits give high values; z-score at 5 µM; 190,000 compounds, 0.3% hits; AID 1625;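 active means z-score above 3 at 5 µM with at least 500 cells counted in the well; inconclusive means wells under 500 cells, flagged as cytotoxic or low count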
Insulin prom inh: TRM-6 insulin promoter activity inhibition; 130,000 compounds, 0.9% hits; TRM-6 cells (human fetal islet line), insulin promoter-eGFP reporter, imaging; reporter expression induced with tamoxifen; inhibition, % at 2 µM;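 active means inhibition above the mean plus 3 SD, with well images judged a real hit on visual review, cut at about 60% in these data, passing the limit was not always enough; inconclusive means inhibition over the cutoff but images rejected on review; inactive means inhibition not above the cutoff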
* marks the source's active call; other numbers are inactive results; i = inactive; ? = inconclusive; . = no result shown. Compounds with a hit are over-represented: about 1.1% of the library has one in this group of screens.

SMILES	HSV replic up	Efa HMGR inh	Ins promoter up	Insulin prom inh
COc1ccc2c3c(cccc13)NN=C2C	.	.	.	78.6*
O=C(Nc1ccc(N2CCN(C(=O)c3cccs3)CC2)c(Cl)c1)c1ccco1	i	-0.2	-0.28	23.3
CCCCC(CC(O)COCCC)c1n[nH]c(=S)n1-c1ccccc1 (centres undefined)	i	-5.1	.	22.2
CCN(CC)S(=O)(=O)c1ccc(S(=O)(=O)N2CCCC2)cc1	i	9.9*	-0.15	-100.0
Cc1sc2ncnc(SCC(=O)N(C(C)C)C(C)C)c2c1C	i	10.8*	0.11	.
Nc1nonc1-n1nncc1-c1ccccc1	i	11.2*	-0.25	-53.9
O=C(CNC(=S)N(Cc1ccccc1F)C1CCCCC1)NCCCN1CCOCC1	i	12.6*	-0.76	0.0
CC1(C)Cc2c(sc(NC(=O)c3ccccc3Cl)c2C(=O)O)CO1	i	-2.9	0.01	.
Clc1ccc(NNc2ccnc3cc(Cl)ccc23)cc1	i	14.6*	-0.34	-26.9
Cc1ccc(C(=O)O/N=C(\N)c2cccc([N+](=O)[O-])c2)cc1	i	-7.3	1.92	-10.0
Cc1cc(N)n2ncc(-c3ccc(F)cc3)c2n1	i	0.5	.	88.6*
O=C(NN1S(=O)(=O)c2ccccc2S1(=O)=O)c1ccc(Br)cc1	i	16.1*	0.93	27.3
COc1ccc(C(=O)c2ccc(OC)c3cccc(O)c23)cc1OC	i	-6.6	0.86	-10.0
COC(=O)[C@H](CC(C)C)NC(=O)N1CCC(C)CC1	i	.	0.05	.
CCOC(=O)N1CCN(c2ncnc3c2[nH]c2ccc(F)cc23)CC1	i	-3.0	?	13.9
C[N+]1(CCC(=O)c2ccccc2)CCCCC1	i	2.9	0.48	64.3*
Cc1ccc(NC(=S)Nc2ccc(S(=O)(=O)N3CCOCC3)cc2)cc1S(=O)(=O)N1CCOCC1	i	0.9	-0.76	.
C1=C(c2ccccc2)Nc2nnnn2C1	i	-2.5	3.1*	22.6
Cc1ccccc1C(=O)Nc1nnc(-c2cccnc2)o1	i	-0.6	0.19	.
Cc1ccccc1NC(=O)Cn1c(CCC(=O)O)ccc1-c1cccs1	i	19.1*	-0.08	.
Cc1oc2c(c1C(=O)Nc1cccc(C(=O)O)c1)CCCC2	i	0.0	.	65.7*
COc1ccc(-c2c(=O)n(OCc3ccccc3[N+](=O)[O-])c3ccccc3[n+]2[O-])c(OC)c1	i	-3.9	0.53	.
CC(C)(C)C1=C(C#N)C(c2ccc3c(c2)OCO3)C(C#N)=C(N)O1 (centres undefined)	i	11.4*	0.24	.
N#CCc1nc(CSc2nc3ccccc3s2)cs1	i	-0.8	4.03*	31.0
O=c1c(OC2OC(CO)C(O)C(O)C2OC2OC(CO)C(O)C(O)C2O)c(-c2ccc(O)cc2)oc2cc(O)cc(O)c12 (centres undefined)	i	.	0.1	.
SMILES	HSV replic up	Efa HMGR inh	Ins promoter up	Insulin prom inh
CCOC(=O)c1cc2occc2n1Cc1c(F)cccc1Cl	i	-0.4	-0.42	-42.9
COc1ccc(CCN(CC(=O)NC(C)(C)C)C(=O)Cn2nnc(-c3ccc(C)o3)n2)cc1OC	i	-0.8	0.26	20.0
COC(=O)c1c(NC(=O)CC2Nc3cc(C)c(C)cc3NC2=O)sc(C)c1C (centres undefined)	i	-2.2	6.44*	.
Cc1[nH]n(S(=O)(=O)Cc2ccccc2)c(=O)c1N=Nc1ccccc1Cl	i	10.0*	0.25	45.5
CC(C(=O)O)N1C(=O)c2ccccc2C1=O (centres undefined)	i	12.5*	-0.36	37.0
COCCCn1c(C)c(C(C)=O)cc(NC(=O)c2ccccc2)c1=O	i	10.6*	-0.82	.
COc1ccc(S(=O)(=O)NC2CCCCC2)c(C)c1C	i	0.2	-0.05	-9.5
Clc1ccc2c(N/N=C/c3ccc(Br)cc3)ccnc2c1	i	-6.1	-0.42	92.0*
CSCCCNC(=S)N1CCc2ccccc2C1	i	-7.9	0.33	.
Cc1ccc2[nH]c3c(NCc4ccco4)ncnc3c2c1	i	1.8	-6.84	84.8*
O=C(Oc1cccc2c(O)cccc12)c1ccccc1	i	0.7	-0.42	.
O=C(Nc1ccc(N2CCN(C(=O)c3ccco3)CC2)c(Cl)c1)c1cccnc1	i	-6.5	-0.99	.
N#CC(C#N)=Cc1ccc(OCC(=O)N2CCOCC2)cc1	.	-1.0	1.27	-61.5
O=C(c1cc([N+](=O)[O-])ccc1Cl)N1CCN(c2ccccn2)CC1	i	11.1*	2.13	35.3
Cc1cccc(C(=O)NN2S(=O)(=O)c3ccccc3S2(=O)=O)c1	i	-3.7	-0.43	-8.1
CC(C)(C)C1=C(C#N)C(c2ccncc2)C(C#N)=C(N)O1 (centres undefined)	i	0.7	-0.02	-6.7
Cn1c(N)c(C(=O)COC(=O)c2ccc(Cl)c(S(=O)(=O)N3CCCC3)c2)c(=O)n(C)c1=O	i	.	0.54	.
Cc1[nH][nH]c(=O)c1C(c1c(C)[nH][nH]c1=O)c1cn(Cc2ccccc2Cl)c2ccccc12	i	66.8*	-0.29	14.7
